Test results reported in PubChem BioAssay (EPA / NIEHS).
“And” between values parts separate entries of the source, which are not always exact repeats. Equal values may be shown once. Some compounds were tested as several samples or in several runs, with calls that do not always agree. The source made the active and inactive calls. How the source made its calls: active means hit-call score of the fitted dose curve at least 0.9, where 1 is the maximum; inactive means score below 0.9.

Key:
[1] = target: Bile acid receptor (Homo sapiens) (UniProt Q96RI1); experiment: ATG_IR1_CIS: Attagene CIS-FACTORIAL HepG2 Assay for human Nuclear Receptor Subfamily 1 Group H Member 4 (NR1H4), IR1 submotif (AID 2282946); settings: IR1 reporter transcription, actives raise or lower the signal
Chain of Bile acid receptor (Homo sapiens) (Q96RI1 whole entry, looked up): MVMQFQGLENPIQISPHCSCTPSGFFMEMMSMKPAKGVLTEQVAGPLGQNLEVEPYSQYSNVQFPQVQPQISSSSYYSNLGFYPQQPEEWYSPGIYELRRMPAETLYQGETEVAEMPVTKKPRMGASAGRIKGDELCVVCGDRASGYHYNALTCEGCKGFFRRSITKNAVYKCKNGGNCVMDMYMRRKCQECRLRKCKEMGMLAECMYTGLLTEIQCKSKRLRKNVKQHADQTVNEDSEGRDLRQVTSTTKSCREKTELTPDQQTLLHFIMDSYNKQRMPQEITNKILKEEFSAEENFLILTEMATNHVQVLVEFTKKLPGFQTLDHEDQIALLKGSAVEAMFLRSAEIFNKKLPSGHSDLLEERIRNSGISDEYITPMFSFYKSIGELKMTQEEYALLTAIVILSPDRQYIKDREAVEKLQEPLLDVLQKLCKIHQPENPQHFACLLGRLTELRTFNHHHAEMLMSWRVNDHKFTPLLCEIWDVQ
Method in brief: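 HepG2 cells transiently transfected with multiple cis-promoter-driven reporter units to measure endogenous transcription factor activity; 24 h exposure. Reporter mRNA read by RT-PCR, FAM labelling, HpaI digestion and capillary electrophoresis. Bidirectional fit versus DMSO.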

[2] = ATG_ISRE_CIS: Attagene CIS-FACTORIAL HepG2 Assay for human Interferon Regulatory Factor 1 (IRF1) binding to an Interferon-Stimulated Response Element (ISRE) (AID 2282948); settings: HepG2 ISRE cis-reporter (Attagene), mRNA transcription readout; actives raise or lower the signal
Method in brief: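 Quantitation relies on labelled RT-PCR fragments separated by capillary electrophoresis. Human HepG2 cells bearing cis-promoter reporter constructs were treated 24 h; DMSO served as baseline for bidirectional fitting.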

[3] = ATG_M_32_CIS: Attagene CIS-FACTORIAL HepG2 Assay for M32 Transcription Factor (Internal Marker) (AID 2282949); settings: HepG2 Attagene cis-factorial M32 reporter, mRNA; actives raise or lower the signal;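 further: background control marker of the multiplexed CIS panel rather than a real target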
Method in brief: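 Internal background marker read-out: RT-PCR/capillary electrophoresis fluorescence of reporter transcripts from transiently transfected HepG2 cells after 24 h chemical exposure. Activity fitted bidirectionally relative to DMSO negative control.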

[4] = ATG_M_06_CIS: Attagene CIS-FACTORIAL HepG2 Assay for M06 Transcription Factor (Internal Marker) (AID 2282950); settings: HepG2 Attagene CIS-FACTORIAL M06 internal marker reporter; actives raise or lower the signal
Method in brief: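 HepG2 cells transiently transfected with cis-regulated multiple reporter transcription units were exposed to chemical for 24 h; reporter mRNA was quantified by RT-PCR, 6-FAM primer labelling, HpaI digestion and capillary electrophoresis, fitted bidirectionally against DMSO.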

[5] = target: Hypoxia-inducible factor 1-alpha (Homo sapiens) (UniProt Q16665); experiment: ATG_HIF1a_CIS: Attagene CIS-FACTORIAL HepG2 Assay for human Hypoxia Inducible Factor 1 (HIF1A) (AID 2282951); settings: HepG2 Attagene cis-factorial HIF1a reporter transcription; actives raise or lower the signal
Chain of Hypoxia-inducible factor 1-alpha (Homo sapiens) (Q16665 whole entry, looked up): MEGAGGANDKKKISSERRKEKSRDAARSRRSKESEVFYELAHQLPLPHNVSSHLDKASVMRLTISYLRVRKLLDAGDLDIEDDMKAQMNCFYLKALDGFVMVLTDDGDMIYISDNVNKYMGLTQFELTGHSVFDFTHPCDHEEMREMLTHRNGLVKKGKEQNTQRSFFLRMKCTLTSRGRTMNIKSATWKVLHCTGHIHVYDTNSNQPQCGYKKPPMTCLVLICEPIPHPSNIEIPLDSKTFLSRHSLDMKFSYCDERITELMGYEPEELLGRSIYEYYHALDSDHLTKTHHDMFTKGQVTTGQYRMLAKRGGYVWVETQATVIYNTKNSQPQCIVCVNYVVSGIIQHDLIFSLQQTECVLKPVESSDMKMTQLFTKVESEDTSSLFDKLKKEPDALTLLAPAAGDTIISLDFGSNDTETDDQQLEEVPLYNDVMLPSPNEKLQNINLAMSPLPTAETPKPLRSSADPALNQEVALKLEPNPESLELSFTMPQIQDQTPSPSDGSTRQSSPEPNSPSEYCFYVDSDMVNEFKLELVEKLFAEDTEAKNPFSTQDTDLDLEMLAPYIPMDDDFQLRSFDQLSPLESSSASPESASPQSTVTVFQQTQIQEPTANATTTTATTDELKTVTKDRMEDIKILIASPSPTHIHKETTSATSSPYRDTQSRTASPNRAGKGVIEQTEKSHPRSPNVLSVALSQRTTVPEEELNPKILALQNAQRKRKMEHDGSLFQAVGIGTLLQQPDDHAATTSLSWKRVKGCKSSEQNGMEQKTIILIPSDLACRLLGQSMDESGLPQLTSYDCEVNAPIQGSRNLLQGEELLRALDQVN
Method in brief: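 Activity is fitted in both directions relative to DMSO. Reporter transcripts are read by RT-PCR, fluorescent primer extension and capillary electrophoresis after 24 h chemical treatment. The cells are HepG2 carrying transiently transfected cis-element-driven reporter units responding to endogenous factors.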

[6] = target: Hepatocyte nuclear factor 6 (Homo sapiens) (UniProt Q9UBC0); experiment: ATG_HNF6_CIS: Attagene CIS-FACTORIAL HepG2 Assay for human Hepatocyte Nuclear Factor 6 (HNF6) (AID 2282952); settings: HepG2 Attagene cis-factorial HNF6 reporter transcription; actives raise or lower the signal
Chain of Hepatocyte nuclear factor 6 (Homo sapiens) (Q9UBC0 whole entry, looked up): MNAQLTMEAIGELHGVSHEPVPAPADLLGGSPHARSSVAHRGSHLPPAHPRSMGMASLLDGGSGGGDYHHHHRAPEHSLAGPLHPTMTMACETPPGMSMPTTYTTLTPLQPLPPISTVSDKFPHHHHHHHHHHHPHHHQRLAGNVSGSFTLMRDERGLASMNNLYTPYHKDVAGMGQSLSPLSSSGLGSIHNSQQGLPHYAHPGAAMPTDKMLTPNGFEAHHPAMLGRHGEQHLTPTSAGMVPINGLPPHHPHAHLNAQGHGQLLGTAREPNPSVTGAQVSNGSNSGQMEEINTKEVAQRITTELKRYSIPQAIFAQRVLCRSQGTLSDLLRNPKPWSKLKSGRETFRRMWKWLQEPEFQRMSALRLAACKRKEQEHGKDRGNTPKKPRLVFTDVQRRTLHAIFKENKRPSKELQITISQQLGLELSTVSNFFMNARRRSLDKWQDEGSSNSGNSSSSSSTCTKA
Method in brief: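 Multiplexed mRNA reporter assay in transfected HepG2; 24 h dosing; RT-PCR plus capillary electrophoresis fluorescence; DMSO-referenced bidirectional curve fitting.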

[7] = ATG_MRE_CIS: Attagene CIS-FACTORIAL HepG2 Assay for human Metal Responsive Element (MRE) (AID 2282954); settings: HepG2 MRE cis-reporter transcription, Attagene multiplex; actives raise or lower the signal
Method in brief: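 Fluorescent reporter fragments separated by capillary electrophoresis give mRNA induction for the MRE unit after 24 h treatment of transfected HepG2 cells. Endogenous transcription-factor activity is read; DMSO serves as negative control and baseline.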

[8] = ATG_PBREM_CIS: Attagene CIS-FACTORIAL HepG2 Assay for human Phenobarbital-responsive Enhancer Module (PBREM) (AID 2282955); settings: HepG2 PBREM cis-reporter, Attagene multiplexed transcription; actives raise or lower the signal
Method in brief: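 Endogenous transcription factor activity was read from reporter transcripts in transiently transfected human HepG2 liver cells after 24 h dosing. RT-PCR products were fluorescently labelled, HpaI-cut and sized by capillary electrophoresis; activity fitted bidirectionally against DMSO baseline.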

[9] = target: Paired box protein Pax-6 (Homo sapiens) (UniProt P26367); experiment: ATG_Pax6_CIS: Attagene CIS-FACTORIAL HepG2 Assay for human Paired Box 6 (PAX6) (AID 2282956); settings: HepG2 CIS-FACTORIAL PAX6 reporter transcription, RNA readout; actives raise or lower the signal
Chain of Paired box protein Pax-6 (Homo sapiens) (P26367 whole entry, looked up): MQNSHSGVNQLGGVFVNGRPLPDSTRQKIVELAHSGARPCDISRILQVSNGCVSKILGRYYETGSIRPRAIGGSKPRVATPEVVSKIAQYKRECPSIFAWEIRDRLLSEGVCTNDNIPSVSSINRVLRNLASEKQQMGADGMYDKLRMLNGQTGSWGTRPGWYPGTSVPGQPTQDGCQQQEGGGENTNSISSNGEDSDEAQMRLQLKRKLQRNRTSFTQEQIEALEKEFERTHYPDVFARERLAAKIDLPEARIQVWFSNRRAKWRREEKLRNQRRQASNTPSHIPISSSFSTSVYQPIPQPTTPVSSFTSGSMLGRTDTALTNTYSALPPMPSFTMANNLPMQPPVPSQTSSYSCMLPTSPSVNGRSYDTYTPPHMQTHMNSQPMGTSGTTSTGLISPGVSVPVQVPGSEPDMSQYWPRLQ
Method in brief: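 After twenty-four hours of chemical exposure, transfected HepG2 cells are harvested for RNA. Cis-promoter reporter transcripts are amplified, fluorescently labelled and sized by capillary electrophoresis, with gain and loss of signal scored against DMSO.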

[10] = ATG_PXRE_CIS: Attagene CIS-FACTORIAL HepG2 Assay for human Pregnane X Receptor Element (PXRE) (AID 2282957); settings: HepG2 Attagene CIS-FACTORIAL PXRE reporter, mRNA; actives raise or lower the signal
Method in brief: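 Cells: HepG2, transiently transfected reporter units under cis promoter control. Exposure: 24 h. Detection: reporter mRNA via RT-PCR/CE fluorescence; bidirectional fitting, DMSO-referenced.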

[11] = ATG_PPRE_CIS: Attagene CIS-FACTORIAL HepG2 Assay for human Peroxisome Proliferator-activated Response Element (PPRE) (AID 2282958); settings: HepG2 PPRE cis-element reporter, Attagene transcription factor profiling; actives raise or lower the signal
Method in brief: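 Endogenous PPRE-driven transcription is measured in HepG2 cells carrying transfected multi-reporter constructs. Reporter transcripts are quantified by RT-PCR, HpaI digestion and capillary electrophoresis 24 h after dosing. DMSO baseline, bidirectional fit.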

[12] = target: Transcription factor Sp1 (Homo sapiens) (UniProt P08047); experiment: ATG_Sp1_CIS: Attagene CIS-FACTORIAL HepG2 Assay for human Specificity Protein 1 (Sp1) (AID 2282961); settings: HepG2 Sp1 cis-reporter transcription, actives raise or lower the signal
Chain of Transcription factor Sp1 (Homo sapiens) (P08047 whole entry, looked up): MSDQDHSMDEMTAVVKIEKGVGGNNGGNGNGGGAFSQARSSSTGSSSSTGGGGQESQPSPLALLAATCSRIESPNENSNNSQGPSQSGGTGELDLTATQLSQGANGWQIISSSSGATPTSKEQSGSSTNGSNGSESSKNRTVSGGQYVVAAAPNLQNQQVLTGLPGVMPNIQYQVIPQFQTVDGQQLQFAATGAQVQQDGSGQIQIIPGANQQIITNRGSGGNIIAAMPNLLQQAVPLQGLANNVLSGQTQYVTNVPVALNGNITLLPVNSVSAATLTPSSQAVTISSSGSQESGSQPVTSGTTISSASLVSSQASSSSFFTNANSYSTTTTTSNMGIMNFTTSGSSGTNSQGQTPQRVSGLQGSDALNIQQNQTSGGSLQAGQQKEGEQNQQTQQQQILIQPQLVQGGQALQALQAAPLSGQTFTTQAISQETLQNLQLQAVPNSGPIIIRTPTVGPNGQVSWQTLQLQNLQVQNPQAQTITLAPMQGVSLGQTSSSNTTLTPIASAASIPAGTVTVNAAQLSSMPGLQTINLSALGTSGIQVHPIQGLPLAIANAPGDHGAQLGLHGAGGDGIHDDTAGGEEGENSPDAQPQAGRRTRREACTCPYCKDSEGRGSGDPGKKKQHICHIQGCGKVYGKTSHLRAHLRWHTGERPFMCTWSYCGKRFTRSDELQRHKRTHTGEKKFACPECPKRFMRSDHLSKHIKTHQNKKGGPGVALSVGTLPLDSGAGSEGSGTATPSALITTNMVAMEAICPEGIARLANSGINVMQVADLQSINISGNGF
Method in brief: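 Read-out is reporter transcript level, measured by RT-PCR and fluorescent capillary electrophoresis after 24 h chemical treatment. System: transiently transfected HepG2 cells reporting endogenous transcription factor activity; gain or loss fitted against DMSO baseline.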

[13] = target: Signal transducer and activator of transcription 3 (Homo sapiens) (UniProt P40763); experiment: ATG_STAT3_CIS: Attagene CIS-FACTORIAL HepG2 Assay for human Signal Transducer and Activator of Transcription 3 (STAT3) (AID 2282963); settings: HepG2, Attagene cis-factorial STAT3 reporter transcription; actives raise or lower the signal
Chain of Signal transducer and activator of transcription 3 (Homo sapiens) (P40763 whole entry, looked up): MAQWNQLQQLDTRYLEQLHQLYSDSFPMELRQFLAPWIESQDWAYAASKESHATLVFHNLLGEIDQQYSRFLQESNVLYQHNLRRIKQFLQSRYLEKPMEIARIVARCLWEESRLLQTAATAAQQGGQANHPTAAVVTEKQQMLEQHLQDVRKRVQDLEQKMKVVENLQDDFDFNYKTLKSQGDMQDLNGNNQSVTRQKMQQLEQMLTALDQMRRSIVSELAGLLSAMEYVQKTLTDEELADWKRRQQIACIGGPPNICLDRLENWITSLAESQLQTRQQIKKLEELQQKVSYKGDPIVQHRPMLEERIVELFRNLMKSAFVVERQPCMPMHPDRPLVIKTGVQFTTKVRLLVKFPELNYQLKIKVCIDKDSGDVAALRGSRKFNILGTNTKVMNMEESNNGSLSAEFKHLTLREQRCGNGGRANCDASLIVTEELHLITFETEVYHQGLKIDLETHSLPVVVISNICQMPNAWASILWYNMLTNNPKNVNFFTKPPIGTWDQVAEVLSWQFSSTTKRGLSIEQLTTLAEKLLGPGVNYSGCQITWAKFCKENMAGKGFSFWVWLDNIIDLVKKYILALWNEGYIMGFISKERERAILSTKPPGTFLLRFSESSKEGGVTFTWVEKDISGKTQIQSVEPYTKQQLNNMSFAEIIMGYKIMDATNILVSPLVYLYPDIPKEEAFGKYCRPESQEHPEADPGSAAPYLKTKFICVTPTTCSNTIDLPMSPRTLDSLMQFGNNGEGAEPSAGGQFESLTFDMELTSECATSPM
Method in brief: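 Values derive from bidirectional fits relative to DMSO of reporter mRNA levels, measured by RT-PCR with capillary electrophoresis, in HepG2 cells carrying transiently transfected cis-regulated reporter units and exposed 24 h.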

[14] = ATG_TA_CIS: Attagene CIS-FACTORIAL HepG2 Assay for human TA Basal Promoter (AID 2282964); settings: HepG2 Attagene CIS-factorial TA basal promoter reporter; actives raise or lower the signal
Method in brief: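 HepG2 cells transiently transfected with multiplexed cis-promoter reporter units, dosed 24 h. Reporter mRNA measured by RT-PCR, 6-FAM labelling, HpaI digestion and capillary electrophoresis; bidirectional fit versus DMSO baseline, serving as background control.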

[15] = ATG_TCF_b_cat_CIS: Attagene CIS-FACTORIAL HepG2 Assay for human T-Cell-Factor with beta-catenin (TCF/b-cat) (AID 2282965); settings: HepG2 TCF/beta-catenin cis-reporter transcription, actives raise or lower the signal
Method in brief: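 HepG2 cells transiently transfected with cis-promoter-driven multiplexed reporter units; reporter mRNA measured 24 h after dosing by RT-PCR, FAM labelling, HpaI digestion and capillary electrophoresis. Bidirectional fitting relative to DMSO baseline.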

[16] = ATG_GRE_CIS: Attagene CIS-FACTORIAL HepG2 Assay for human Glucocorticoid Response Elements (GRE) (AID 2282947); settings: HepG2 GRE cis-reporter, Attagene multiplex mRNA; actives raise or lower the signal
Method in brief: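 Endogenous transcription factor activity is read through cis-element reporter constructs transiently transfected into HepG2 cells. After 24 h treatment, labelled RT-PCR products are resolved by capillary electrophoresis; DMSO sets baseline for bidirectional curve fitting.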

[17] = target: Heat shock factor protein 1 (Homo sapiens) (UniProt Q00613); experiment: ATG_HSE_CIS: Attagene CIS-FACTORIAL HepG2 Assay for human Heat Shock Transcription Factor 1 (HSE) (AID 2282953); settings: HepG2 HSE cis-reporter, Attagene RNA transcription; actives raise or lower the signal
Chain of Heat shock factor protein 1 (Homo sapiens) (Q00613 whole entry, looked up): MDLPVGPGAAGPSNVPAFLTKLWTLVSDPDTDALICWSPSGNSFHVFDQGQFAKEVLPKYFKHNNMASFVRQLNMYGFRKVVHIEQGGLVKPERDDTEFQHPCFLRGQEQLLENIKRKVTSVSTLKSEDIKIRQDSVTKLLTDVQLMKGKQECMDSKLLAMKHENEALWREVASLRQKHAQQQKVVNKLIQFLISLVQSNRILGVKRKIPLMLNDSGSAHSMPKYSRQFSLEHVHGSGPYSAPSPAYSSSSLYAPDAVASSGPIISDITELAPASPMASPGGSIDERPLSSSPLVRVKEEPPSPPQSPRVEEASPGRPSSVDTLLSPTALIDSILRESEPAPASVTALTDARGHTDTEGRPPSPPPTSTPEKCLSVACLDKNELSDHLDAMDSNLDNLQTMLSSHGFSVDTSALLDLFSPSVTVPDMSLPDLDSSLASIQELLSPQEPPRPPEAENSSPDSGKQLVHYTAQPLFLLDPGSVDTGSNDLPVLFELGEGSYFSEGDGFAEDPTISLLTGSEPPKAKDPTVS
Method in brief: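 HepG2 cells transiently transfected with multiple reporter transcription units under cis-regulatory promoter control, measuring endogenous transcription factor activity. After 24 h chemical exposure, reporter mRNA quantified by RT-PCR, fluorescent labelling, HpaI digestion and capillary electrophoresis; bidirectional fit versus DMSO.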

[18] = ATG_Sox_CIS: Attagene CIS-FACTORIAL HepG2 Assay for human SRY-box transcription factor (SOX) (AID 2282960); settings: HepG2 Attagene cis-factorial SOX reporter, mRNA; actives raise or lower the signal
Method in brief: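 Reporter transcripts, measured by RT-PCR and capillary electrophoresis of labelled fragments, report endogenous SOX transcription factor activity. Transiently transfected human HepG2 cells receive chemical for 24 h; changes in either direction are fitted relative to DMSO.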

For `CC(COc1ccc(Oc2ccccc2)cc1)Oc1ccccn1` (stereo unspecified), which outcome [1] is on record?
Its outcome is “inactive”.

And the outcome [2]?
Its outcome is “inactive”.

And the outcome [3]?
Its outcome is “inactive”.

What about the outcome [4] of the same compound?
The outcome was “inactive”.

And the outcome [5]?
Its outcome is “inactive”.

And the outcome [6]?
The outcome was “inactive”.

What about the outcome [7] of the same compound?
The outcome was “inactive”.

What about the AC50 [8] of the same compound?
The AC50 was 13.8 µM (active).

And the outcome [9]?
Its outcome is “inactive”.

What about the AC50 [10] of the same compound?
The AC50 was 13.7 µM (active).

What about the AC50 [11] of the same compound?
The AC50 was 15.1 µM (active).

And the outcome [12]?
Its outcome is “inactive”.

And the outcome [13]?
The outcome was “inactive”.

What about the outcome [14] of the same compound?
The outcome was “inactive”.

What about the outcome [15] of the same compound?
Its outcome is “inactive”.

For `CSc1nnc(C(C)(C)C)c(=O)n1N`, which outcome [1] is on record?
Its outcome is “inactive”.

And the outcome [16]?
The outcome was “inactive”.

And the outcome [2]?
The outcome was “inactive”.

What about the outcome [3] of the same compound?
Its outcome is “inactive”.

What about the outcome [4] of the same compound?
Its outcome is “inactive”.

What about the outcome [5] of the same compound?
The outcome was “inactive”.

What about the outcome [6] of the same compound?
Its outcome is “inactive”.

And the outcome [17]?
The outcome was “inactive”.

And the outcome [7]?
The outcome was “inactive”.

What about the outcome [8] of the same compound?
Its outcome is “inactive”.

And the outcome [9]?
Its outcome is “inactive”.

What about the outcome [10] of the same compound?
The outcome was “inactive”.

What about the outcome [18] of the same compound?
The outcome was “inactive”.

And the outcome [12]?
The outcome was “inactive”.

And the outcome [13]?
Its outcome is “inactive”.

And the outcome [14]?
The outcome was “inactive”.

What about the outcome [15] of the same compound?
The outcome was “inactive”.

Which outcome [1] does the source give for `Cc1cc(C2CC2)nc(Nc2ccccc2)n1` here?
Its outcome is “inactive”.

And the AC50 [2]?
Its AC50 is 81 µM (active).

And the outcome [3]?
The outcome was “inactive”.

What about the outcome [4] of the same compound?
Its outcome is “inactive”.

What about the AC50 [5] of the same compound?
The AC50 was 50 µM (active).

And the outcome [6]?
Its outcome is “inactive”.

What about the outcome [17] of the same compound?
Its outcome is “inactive”.

What about the AC50 [7] of the same compound?
The AC50 was 74.7 µM (active).

What about the AC50 [8] of the same compound?
Its AC50 is 50 µM (active).

What about the AC50 [9] of the same compound?
The AC50 was 50 µM (active).

And the AC50 [10]?
The AC50 was 13.4 µM (active).

And the AC50 [11]?
The AC50 was 22 µM (active).

What about the AC50 [18] of the same compound?
Its AC50 is 90 µM (active).

What about the AC50 [12] of the same compound?
Its AC50 is 84.7 µM (active).

And the outcome [13]?
Its outcome is “inactive”.

What about the outcome [14] of the same compound?
Its outcome is “inactive”.

And the outcome [15]?
Its outcome is “inactive”.

What does the source list for `O=[N+]([O-])c1cc(C(F)(F)F)c(Cl)c([N+](=O)[O-])c1Nc1ncc(C(F)(F)F)cc1Cl`?
AC50 [1]: 12.9 µM (active); outcome [1]: inactive; AC50 [16]: 20.3 µM (active); outcome [16]: inactive; AC50 [2]: 16.6 µM (active); outcome [2]: inactive; AC50 [3]: 18.1 µM (active); outcome [3]: inactive; outcome [4]: inactive; outcome [5]: inactive; AC50 [6]: 17.1 µM (active); outcome [6]: inactive; outcome [17]: inactive; outcome [7]: inactive; outcome [8]: inactive; AC50 [9]: 6.88 µM (active); outcome [9]: inactive; AC50 [10]: 2.84 µM (active) and 1.27 µM (active); AC50 [11]: 14.6 µM (active); outcome [11]: inactive; outcome [12]: inactive; AC50 [13]: 19.1 µM (active); outcome [13]: inactive; AC50 [14]: 15.4 µM (active); outcome [14]: inactive; AC50 [15]: 16.1 µM (active); outcome [15]: inactive
